# Assay outcomes deposited in PubChem by National Center for Advancing Translational Sciences (NCATS).
# KB-3-1 tox = KB-3-1 parental cell cytotoxicity; 400,000 tested, 1.4% active; Potency, µM (series often up to 46.1 µM), hits mostly cytotoxic; KB-3-1 viability, CellTiter-Glo ATP luminescence, 72 h; also: % is scaled to controls: 0 for no effect and ±100 for the full control effect; nearly all actives have a fitted effect of over 60% in size
#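 Cytotoxicity measured as CellTiter-Glo luminescence after 72 h at 37 C. Compound titrations were pinned onto drug-naive KB-3-1 parental adenocarcinoma cells grown in DMEM with 10% FBS, and normalized data fitted to concentration-response curves.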
# RGS4 inh = human RGS4 inhibition. P49798. Transcreener GDP fluorescence polarization, RGS4-accelerated GTP hydrolysis. Potency, µM (series often up to 114 µM), for inactives: top-dose activity change, negative = inhibition, actives largely listed as inhibitors. 390,000 tested, 0.039% active; also: % is scaled to controls: 0 for no effect and ±100 for the full control effect; nearly all actives have a fitted effect of over 75% in size
# Target sequence (P49798 whole entry, looked up): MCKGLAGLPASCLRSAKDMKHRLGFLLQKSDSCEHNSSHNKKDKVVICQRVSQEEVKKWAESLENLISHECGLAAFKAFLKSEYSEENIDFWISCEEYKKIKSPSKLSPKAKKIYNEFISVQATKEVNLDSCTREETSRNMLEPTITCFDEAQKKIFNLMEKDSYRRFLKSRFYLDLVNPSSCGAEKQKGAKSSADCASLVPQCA
#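 MLSMR compounds (23 nl, pin-transferred) preincubated 10 min at room temperature with a 500nM (2x) first reagent, then RGS4 at 900nM (2x) plus Transcreener GDP mix added; fluorescence polarization (620/688 nm) read before and after 90 min at 30 °C.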
# SW480 rereplic = inducers of DNA re-replication in SW480 colon cancer cells. SW480 DNA re-replication, Hoechst DNA content imaging, 48 h. Potency, µM (series often up to 46.1 µM), inactives show at the highest dose re-replication activation, usual class: activators. 340,000 tested, 1.8% active. AID 624297; also: % of control where 0% means no effect; nearly all actives have a fitted effect of over 55% in size
#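 250 cells/well; 23 nL cpd via pin tool; 48 hr, 37 C, 5% CO2; Hoechst 40 min; imager read of total nuclear intensity, ex 405/em 500-530 nm.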
# MCF10A rereplic = DNA re-replication induction in MCF 10a cells; MCF 10A DNA re-replication, Hoechst nuclear intensity, 48 h; Potency, µM (titrated, usually from 46.1 µM), inactives show at the top dose activity, positive = re-replication, actives largely listed as activators; 350,000 tested, 2.9% active; also: % of control where 0% means no effect; nearly all actives have a fitted effect of over 50% in size
# KB-V1 cytotox = KB-V1 MDR subline cytotoxicity. Potency, µM (titrated, usually from 46.1 µM), most hits filed as cytotoxic. 400,000 tested, 3.4% active. KB-V1 MDR cells viability, CellTiter-Glo, 72 h; also: % is scaled to controls: 0 for no effect and ±100 for the full control effect; nearly all actives have a fitted effect of over 60% in size
#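 Readout: CellTiter-Glo luminescence, 10 min after addition. Cells: KB-V1 MDR subline, 72 h at 37 degrees C with compound. Analysis: corrected, normalized data fitted to concentration-effect curves.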
# PTAP TSG101 blk = blocks PTAP/TSG101 interaction to inhibit HIV-1 budding. Q99816. Fluorescence polarization, FITC-PTAP peptide / Tsg101 binding. Potency, µM (highest dose often 115 µM), for inactives: at the highest dose activity change, negative = inhibition, most hits filed as inhibitors. 340,000 tested, under 10 active. AID 493005; active = well fitted inhibition curve with a large enough effect in the main read-out, with a control signal flat, not every such curve was filed as active; inconclusive = small, poorly fitted or top-dose-only effect, or effect the other way, or a change in a side signal; inactive = no such curve, though single readings can be large or run the other way; also: % of control where 0% means no effect
# Target sequence (Q99816 whole entry, looked up): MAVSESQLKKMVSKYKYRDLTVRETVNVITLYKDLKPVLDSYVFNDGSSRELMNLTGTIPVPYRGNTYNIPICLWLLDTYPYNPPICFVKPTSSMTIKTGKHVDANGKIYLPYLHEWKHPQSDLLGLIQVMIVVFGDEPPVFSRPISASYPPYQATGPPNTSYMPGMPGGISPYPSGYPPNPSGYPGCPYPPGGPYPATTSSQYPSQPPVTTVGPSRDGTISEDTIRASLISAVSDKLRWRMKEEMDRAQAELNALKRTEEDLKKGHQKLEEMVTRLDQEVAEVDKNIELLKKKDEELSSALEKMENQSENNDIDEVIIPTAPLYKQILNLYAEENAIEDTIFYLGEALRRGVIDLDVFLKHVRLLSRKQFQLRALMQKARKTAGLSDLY
#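 Steps: Tsg101 binding domain dispensed (10 uM final), compounds pinned in DMSO, FITC-labeled PTAP-motif peptide added (50 nM final); after 20 min binding at room temperature, polarization measured.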
# Numbers without * were called inactive; i = inactive; ? = inconclusive; / = no result shown; [ ] = dose if it differs, or a comment. Sampled rows, rich in hits. Any-hit rate of the full collection: about 6.6%. Unless noted, calls follow the shape of the dose curve; as a rule, active = well fitted curve in the direction sought with a large enough effect; inconclusive = small, poorly fitted or top-dose-only effect, or another doubt; inactive = no such curve, though single readings can be large; an effect the other way counts as inactive or inconclusive. Potency is read from the fitted curve at half-maximal effect.
SMILES,KB-3-1 tox,RGS4 inh,SW480 rereplic,MCF10A rereplic,KB-V1 cytotox,PTAP TSG101 blk
CC1CC(=O)N(CC(=O)NCc2ccc3c(c2)OCO3)c2ccccc2S1 (configuration not stated),i,21.2%,-11.1%,-1.1%,20.6µM*,-0.4%
CCn1c(SC(C)C(=O)NCc2ccco2)nnc1-c1ccccc1 (configuration not stated),?,/,/,/,i,/
COc1cc(/C=N/N=C(/C(=O)c2ccccc2)c2ccccc2)cc(OC)c1O,i,-12.5%,2.9%,?,9.2µM*,-3.3%
Cc1ccc(C(=O)/C=C/c2cn(CC(O)CN3CCCCCC3)c3ccccc23)cc1 (configuration not stated),i,-14.8%,/,/,i,/
Cc1ccccc1C(=O)N(Cc1ccc(N(C)C)cc1)Cc1ccco1,/,-18.2%,/,/,/,/
CCOC(=O)c1c(C)[nH]c(C)c1C(=O)CSc1nc2ccccc2c(=O)n1-c1ccc(C)cc1,i,5.5%,-7.0%,-1.1%,i,-1.6%
COc1ccc(Br)cc1CN1CCCC(C(=O)N2CCCCC2)C1 (configuration not stated),i,44.3%,1.6%,15.0%,i,0.6%
Cc1cc(N2CCOCC2)nc2ccc(NC(=O)CCC(=O)N3CCN(c4cccc(C(F)(F)F)c4)CC3)cc12,?,21.2%,19.4%,14.6µM*,?,-2.5%
COc1cccc(NC(=O)c2csc3c2CCCCC3)c1,i,-10.8%,/,/,i,/
Cc1ccc(C2c3c(-c4ccccc4O)n[nH]c3C(=O)N2Cc2ccncc2)cc1 (configuration not stated),8.2µM*,-3.1%,18.4µM*,7.31µM*,?,1.2%
CCc1cc(C(=O)Nc2ccccc2N2CCOCC2)sc1C,i,0.9%,-4.9%,7.9%,23.1µM*,2.4%
O=C(Nc1ccc(F)c(Cl)c1)c1cc(C2CCCCN2C(=O)c2cccs2)on1 (configuration not stated),23.1µM*,/,/,/,i,/
COc1ccc(CN(C(=O)c2cccs2)C(C(=O)NC2CCCCC2)c2ccc3ncccc3c2)cc1 (configuration not stated),i,-5.8%,-1.9%,-2.8%,?,0.6%
Cc1ccc(S(=O)(=O)CC(=O)Nc2ccc(S(=O)(=O)Nc3onc(C)c3C)cc2)cc1,i,-6.7%,10.3µM*,-1.5%,i,-1.5%
Cc1cccc(C(=O)CC(=O)c2cc(Cl)ccc2O)c1,?,-0.9%[56.9 µM],16.9%,?,9.2µM*,-3.7%
COC(=O)c1ccc(Cn2c(C)c(C(=O)NCc3cccs3)sc2=O)o1,i,/,/,/,i,/
COc1ccc(S(=O)(=O)Nc2cccc(-c3ccc(N4CCC(C)CC4)nn3)c2)c(OC)c1,i,-19.1%,/,/,i,/
CN(Cc1c(F)cccc1Cl)C(=O)c1cccc(S(=O)(=O)N2CCN(Cc3ccccc3)CC2)c1,i,5.0%,7.5%,6.0%,i,-0.1%
NC(=O)c1cccc(-c2ccnc3c2CC(C(=O)NCc2ccccc2)O3)c1 (configuration not stated),3.66µM*,/,/,/,i,/
Cc1ccc(CN(C)C(=O)CSc2nnc3n2CCCCC3)c(C)c1,i,1.3%,-1.8%,11.1%,14.6µM*,-8.6%
Cn1c(=O)c2c(nc(N/N=C/c3ccncc3)n2Cc2ccccc2)n(C)c1=O,i,-4.6%,-19.0%,-5.2%,i,-1.5%
CCOC(=O)c1c(C)[nH]c(C)c1C(=O)CSc1nc2ccccc2c(=O)n1-c1ccc(Cl)cc1,?,-4.8%,?,?,10.3µM*,2.8%
O=C(Nc1ccc(C(F)(F)F)cc1)C1CCCN1S(=O)(=O)c1cccc2cccnc12 (configuration not stated),23.1µM*,18.7%,1.5%,17.7%,4.61µM*,1.3%
CSc1nnc(-c2sc3cc(C(F)(F)F)cnc3c2-c2ccccn2)n1C,?,13.0%[11.4 µM],10.2%,7.4%,18.4µM*,-8.2%
Cc1sc2ncnc(SCC(=O)c3cccs3)c2c1C,?,-0.9%,2.8%,16.6%,16.4µM*,0.6%
SMILES,KB-3-1 tox,RGS4 inh,SW480 rereplic,MCF10A rereplic,KB-V1 cytotox,PTAP TSG101 blk
S=C(NCc1ccco1)Nc1ccc(Oc2ccc(Cl)cc2)cc1,i,4.0%,10.9%,7.31µM*,i,-0.3%
Cc1ccccc1C(=O)OCC(=O)Nc1cccc(S(=O)(=O)N2CCCCC2)c1,i,/,/,/,i,/
CC1CCc2onc(C(=O)N3CCN(c4ccc(F)cc4)CC3)c2C1 (configuration not stated),/,-11.0%,/,/,/,/
Cc1cc(C)c(NC(=O)c2ccc(S(=O)(=O)N(C)C)cc2)c(C)n1,i,-22.2%,?,18.4µM*,i,-7.0%
Cc1ccc(N=C2C(=O)Nc3ccc(Br)cc32)cc1,i,-32.0%,?,?,i,-0.7%
CC(C)CN(C(=O)COC(=O)c1cccs1)c1c(N)n(Cc2ccccc2)c(=O)[nH]c1=O,i,/,/,/,i,/
Cc1nn(-c2ccccc2)c(C)c1C(=O)OC/C(O)=C(\C#N)c1nc2ccccc2[nH]1,i,-25.8%[56.9 µM],-2.3%,?,i,-0.9%
Cc1ccc(S(=O)(=O)N(CC(=O)Nc2cccnc2)c2cc(Cl)ccc2C)cc1,i,6.8%,/,/,i,/
O=C(Cc1ccccc1Cl)NNC(=O)Nc1ccccc1,i,2.5%,29.1µM*,0.4%,i,-0.6%
COc1ccc(Oc2ccc3c(C(F)(F)F)cc(C(F)(F)F)nc3n2)cc1,i,1.8%,1.4%,6.2%,16.4µM*,-1.6%
COc1cc(CN(C)C)cc(C=O)c1O,i,-19.1%,1.7%,?,i,0.9%
Cc1cc(C)n(-c2nc3ccccc3nc2Nc2ccc3c(c2)OCO3)n1,i,2.6%,6.4%,16.4µM*,i,-1.7%
Cn1cc(CC(=O)NCCN2CCOCC2)c2ccccc21,i,32.2%,23.1µM*,14.9%,i,-3.2%
COC(=O)CN1C(=O)CSc2ccc(S(=O)(=O)Nc3ccc(C)c(Cl)c3)cc21,/,9.7%,/,/,/,/
CCCCNc1nc(Oc2ccc(=O)n(-c3ccccc3)n2)nc(N(C)C)n1,i,1.5%,/,/,i,/
COc1ccc(C2Nc3ccccc3C(=O)N2Cc2ccccc2)cc1COc1ccc([N+](=O)[O-])c(C)c1 (configuration not stated),i,4.2%,/,/,i,/
Oc1ccc(Cl)cc1C1C=C(c2ccc3c(c2)OCO3)NC(c2ccc(Br)cc2)N1 (configuration not stated),i,7.5%,/,/,i,/
COc1cccc(NC(=O)C(=O)NCC(c2cccnc2)N2CCN(c3ccccc3)CC2)c1 (configuration not stated),i,13.1%,/,/,i,/
O=C(CNC(=O)c1ccc2c(c1)OCO2)N/N=C(Br)/C=C/c1ccccc1,?,-17.5%,?,9.2µM*,i,-4.4%
